{"source": "the supplement of paper PMC6992640"}
{"tested_on": "WHIM2 (cells of a triple-negative basal-like breast cancer xenograft)", "assay": "cell viability of combination (% of vehicle); higher = less cytotoxic", "conditions": "1 µM; 72 h; partner dose: 10 nM", "protocol": "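PDX cells were treated for 72 h with each drug at 1 µM plus afatinib (10 nM; 1 µM for WHIM30). Luciferase viability is expressed as percent of vehicle.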"}
{"smiles": "Cc1cc(C(C#N)c2ccc(Cl)cc2)c(Cl)cc1NC(=O)c1cc(I)cc(I)c1[O-].[Na+]", "note": "(stereo not given) [Closantel Sodium] + CN(C)C/C=C/C(=O)Nc1cc2c(Nc3ccc(F)c(Cl)c3)ncnc2cc1O[C@H]1CCOC1 [Afatinib]", "cell viability of combination": 49.1}
{"smiles": "CCCCCCCCCCCCCCCC[n+]1ccccc1.[Cl-]", "note": "[Cetylpyridinium Chloride] + CN(C)C/C=C/C(=O)Nc1cc2c(Nc3ccc(F)c(Cl)c3)ncnc2cc1O[C@H]1CCOC1 [Afatinib]", "cell viability of combination": 32.2}
{"smiles": "CCCCCCCCCCCCCCCC[N+](C)(C)C.[Br-]", "note": "[Cetrimonium Bromide (CTAB)] + CN(C)C/C=C/C(=O)Nc1cc2c(Nc3ccc(F)c(Cl)c3)ncnc2cc1O[C@H]1CCOC1 [Afatinib]", "cell viability of combination": 38}
{"smiles": "Cc1cc(C(C#N)c2ccc(Cl)cc2)c(Cl)cc1NC(=O)c1cc(I)cc(I)c1O", "note": "(stereo not given) [Closantel] + CN(C)C/C=C/C(=O)Nc1cc2c(Nc3ccc(F)c(Cl)c3)ncnc2cc1O[C@H]1CCOC1 [Afatinib]", "cell viability of combination": 47}
{"smiles": "CCCCCCCCCCCC[N+](C)(C)CCOc1ccccc1.[Br-]", "note": "[Domiphen Bromide] + CN(C)C/C=C/C(=O)Nc1cc2c(Nc3ccc(F)c(Cl)c3)ncnc2cc1O[C@H]1CCOC1 [Afatinib]", "cell viability of combination": 41.6}
